A short description of assay [1]: NCI Yeast Anticancer Drug Screen. Data for the rad50 strain (AID 155).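 Further: 0% = growth of vehicle-only cultures of the same strain.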 The following applies: S. cerevisiae rad50 strain growth inhibition; at 50.0 µM; active compounds read high. The method, boiled down:
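Cells are treated with compound, grown, and their growth is then scored against vehicle-only cultures of the same repair-deficient yeast strain.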

Assay [2] can be described thus: NCI Yeast Anticancer Drug Screen. Data for the mec2-1 strain (AID 157). The following applies: S. cerevisiae mec2-1 strain, active compounds read high. The method, boiled down: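 Vehicle-treated cultures served as reference for growth inhibition of compound-exposed mec2-1 yeast.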
Assay [3] in a line: NCI Yeast Anticancer Drug Screen. Data for the cln2 rad14 strain (AID 165).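 Further: 0% = growth equal to vehicle treated cultures.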 The following applies: S. cerevisiae cln2 rad14 strain, active compounds read high. The method, boiled down:
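Each compound was tested on cln2 rad14 yeast. Inhibition of growth was calculated against vehicle-exposed controls.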

Assay [4] can be described thus: NCI Yeast Anticancer Drug Screen. Data for the bub3 strain (AID 167). The following applies: S. cerevisiae bub3 mutant strain, active compounds read high. In short, it runs like this: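 Part of a panel of yeast mutants defective in DNA damage repair or cell cycle regulation. Each strain is grown with compound, and inhibition is calculated relative to solvent-treated cultures.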

A short description of assay [5]: NCI Yeast Anticancer Drug Screen. Data for the mlh1 rad18 strain (AID 175). The following applies: S. cerevisiae mlh1 rad18 strain growth inhibition, active compounds read high. In short, it runs like this: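 Vehicle-treated cultures served as the reference for growth inhibition in a yeast strain carrying DNA damage repair alterations exposed to each compound.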
The nature of assay [6]: NCI Yeast Anticancer Drug Screen. Data for the sgs1 mgt1 strain (AID 161).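 Further: 0% = growth of cultures given vehicle only.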 The following applies: S. cerevisiae sgs1 mgt1 strain, active compounds read high. In short, it runs like this:
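Genetically altered yeast, compound exposure, growth inhibition relative to vehicle.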

Where [7] appears, read: at 5.0 µM (retest, dose inferred, filed as 0.5).
Setting [8] is: at 50.0 µM (retest, dose inferred, filed as 5.0).

Molecules are shown by their SMILES. “And” between values parts separate entries of the source, which are not always exact repeats. Identical values can stand only once. This is part of a sample that, as a whole, favours compounds with a hit. Of some 79,000 tested, about 15% had one in any assay. Unmarked numbers belong to inactive results. The source made the active and inactive calls. No stated cut-off is given here; in the data, active means growth inhibition above about 70%; inactive means the rest.

On to `Cc1ccccc1[N+](=O)[O-]`, for which the growth inhibition is 19.1% in assay [1]; 13.6% in assay [2] (at 50.0 µM); 9.45% in assay [3] (at 50.0 µM); -10.1% in assay [4] (at 50.0 µM); -3.3% in assay [5] (at 50.0 µM).

Turning to `CCOC(=O)CC(=O)c1ccccc1`, the growth inhibition is 16.9% and -9.6% in assay [1]; -17.6% and -2% in assay [2] (at 50.0 µM); 14.1% and -15.7% in assay [5] (at 50.0 µM).

With `CCC[CH2][Sn]1([CH2]CCC)[O]C2C(O)OC(CO)C(O)C2[O]1` (stereo not drawn), the growth inhibition in assay [2] (setting [7]) was 74% (active); in assay [2] (setting [8]), 99% (active); in assay [2] (at 50.0 µM), 99.3% (active); in assay [6] (setting [7]) it was 82% (active); in assay [6] (setting [8]) it was 99% (active); in assay [6] (at 50.0 µM) it was 99% (active). Moreover, the growth inhibition is 64% in assay [3] (setting [7]); 99% (active) in assay [3] (setting [8]); 99% (active) in assay [3] (at 50.0 µM); 80% (active) in assay [4] (setting [7]); 99% (active) in assay [4] (setting [8]); 98.7% (active) in assay [4] (at 50.0 µM). Further, the growth inhibition in assay [5] (setting [7]) was 81% (active); in assay [5] (setting [8]), 99% (active); in assay [5] (at 50.0 µM), 98.6% (active).

On to `CC(C)(Cl)[N+](=O)[O-]`, for which the growth inhibition was -13.3% in assay [2] (at 50.0 µM); 6.65% in assay [6] (at 50.0 µM); -1.7% in assay [3] (at 50.0 µM); -5.45% in assay [4] (at 50.0 µM); 16.6% in assay [5] (at 50.0 µM).

For the compound `CCOC(=O)C1C(=O)C(=O)N2CCc3c([nH]c4ccccc34)C12` (stereo not drawn), the growth inhibition is 17.5% in assay [1]; 34% in assay [6] (at 50.0 µM); 12.4% in assay [3] (at 50.0 µM); -3% in assay [4] (at 50.0 µM); 15.6% in assay [5] (at 50.0 µM).

For `O=C1OP2(c3ccccc3)(OC(=O)c3ccccc32)c2ccccc21`, the growth inhibition in assay [1] is 18.6%; in assay [2] (at 50.0 µM), 16.2%; in assay [3] (at 50.0 µM), -20.3%; in assay [4] (at 50.0 µM) it was -18.5%; in assay [5] (at 50.0 µM), 14.3%.

In the case of `COC(=O)C(Cl)CCl` (stereo not drawn), the growth inhibition in assay [1] is 2.45% and 39.4%; in assay [6] (at 50.0 µM), -9.05% and 16%; in assay [3] (at 50.0 µM) it was -23.2% and -34.7%; in assay [4] (at 50.0 µM), -2.3% and 15.8%; in assay [5] (at 50.0 µM) it was -20.8% and 25.7%.

As to `COc1cc2[nH]cc(CN(C)C)c2cc1OC`, the growth inhibition in assay [1] was 3%; in assay [2] (at 50.0 µM), -0.55%; in assay [6] (at 50.0 µM) it was -11.2%; in assay [4] (at 50.0 µM), -0.25%; in assay [5] (at 50.0 µM), -7.35%.

For `OCCCCO`, the growth inhibition in assay [1] is -5.9%; in assay [6] (at 50.0 µM) it was -12%; in assay [3] (at 50.0 µM), -10.4%; in assay [4] (at 50.0 µM) it was -12.1%; in assay [5] (at 50.0 µM), 1.35%.

In the case of `O=C(Oc1ccc(S(=O)(=O)F)cc1Cl)c1ccccc1Cl`, the growth inhibition in assay [1] is 99.4% (active); in assay [2] (at 50.0 µM) it was 99.6% (active); in assay [3] (at 50.0 µM), 99.3% (active); in assay [4] (at 50.0 µM), 99.4% (active); in assay [5] (at 50.0 µM), 99.4% (active).

With `Cc1ccc(S(=O)(=O)/N=[Se](\C)c2ccccc2)cc1` (stereo not drawn), the growth inhibition in assay [2] (setting [7]) was 11%; in assay [2] (setting [8]), 95% (active); in assay [2] (at 50.0 µM) it was 68.5%; in assay [6] (setting [7]), 18%; in assay [6] (setting [8]), 83% (active); in assay [6] (at 50.0 µM) it was 90.7% (active). Further, the growth inhibition in assay [3] (setting [7]) is -1%; in assay [3] (setting [8]), 56%; in assay [3] (at 50.0 µM), 60.9%; in assay [4] (setting [7]) it was 2%; in assay [4] (setting [8]), 83% (active); in assay [4] (at 50.0 µM) it was 80% (active). The figures for the growth inhibition in assay [5] (setting [7]), in assay [5] (setting [8]) and in assay [5] (at 50.0 µM) were 13%, 91% (active) and 87.4% (active), respectively.

Consider `O=C1N[C@H]2[C@H](O)[C@H](O)[C@@H](O)[C@H](O)[C@@H]2c2cc3c(c(O)c21)OCO3`, for which the growth inhibition in assay [2] (setting [7]) was 19%; in assay [2] (setting [8]), 70% (active); in assay [2] (at 50.0 µM) it was 65.8%; in assay [6] (setting [7]) it was 17%; in assay [6] (setting [8]), 58%; in assay [6] (at 50.0 µM), 67.2%. Also, the growth inhibition in assay [3] (setting [7]) was 32%; in assay [3] (setting [8]) it was 66%; in assay [3] (at 50.0 µM) it was 69%; in assay [4] (setting [7]) it was 19%; in assay [4] (setting [8]), 60%; in assay [4] (at 50.0 µM), 68.7%. The growth inhibition is 26% in assay [5] (setting [7]), 84% (active) in assay [5] (setting [8]) and 58.2% in assay [5] (at 50.0 µM).

For the compound `C=C[CH2][Sn]([CH3])([CH3])[CH2]C=C`, the growth inhibition was 11.1% in assay [1]; 2.75% in assay [6] (at 50.0 µM); -19.4% in assay [3] (at 50.0 µM); -12.6% in assay [4] (at 50.0 µM); 4.75% in assay [5] (at 50.0 µM).

Regarding `CCN(CC)CCN1C(=O)NC(=O)C(CC)(c2ccccc2)C1=O` (stereo not drawn), the growth inhibition in assay [1] is 4.1%; in assay [6] (at 50.0 µM) it was -6%; in assay [3] (at 50.0 µM) it was 2.9%; in assay [4] (at 50.0 µM) it was 8.05%; in assay [5] (at 50.0 µM) it was 4.9%.

`C[N+](C)(C)CC1CCCCC1=O` (stereo not drawn): the growth inhibition in assay [1] is 24.1%; in assay [2] (at 50.0 µM), 11.6%; in assay [3] (at 50.0 µM), 21.8%; in assay [4] (at 50.0 µM), 11.7%; in assay [5] (at 50.0 µM), 44.5%.

Turning to `NCCC1CCc2[nH]c3ccccc3c2C1` (stereo not drawn), the growth inhibition in assay [1] was -7.3%; in assay [2] (at 50.0 µM), -6.1%; in assay [3] (at 50.0 µM), -52.4%; in assay [4] (at 50.0 µM) it was -15.3%; in assay [5] (at 50.0 µM), -8.15%.

Take `Cc1ccc(CCl)c(O)c1`: the growth inhibition in assay [2] (at 50.0 µM) is -14.6%; in assay [6] (at 50.0 µM) it was -6%; in assay [3] (at 50.0 µM), -12.5%; in assay [4] (at 50.0 µM), 7.1%; in assay [5] (at 50.0 µM) it was -0.8%.

Take `Cc1nn[n-]n1.N.N.N.N.N.[Cl-].[Co+3]`: the growth inhibition is 4.25% in assay [1]; 22.1% in assay [6] (at 50.0 µM); 27.9% in assay [3] (at 50.0 µM); 9.6% in assay [4] (at 50.0 µM); 13.1% in assay [5] (at 50.0 µM).

These data come from PubChem BioAssay (NCI).
